Values joined by “and” are separate entries in the source; they are usually repeats but may differ in a detail not shown here. Identical values can stand only once. Results filed as inconclusive are left out. Active and inactive are the calls of the source. Unless noted, the call rests on the fitted dose curve; in most records, active means well fitted curve in the direction sought with a large enough effect; inconclusive means small, poorly fitted or top-dose-only effect, or another doubt; inactive means no such curve, though single readings can be large; an effect the other way counts as inactive or inconclusive.
Columns and labels:
[1] = Cell Viability - BJ (AID 421; calls by dose curve;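 further: potency means the concentration at half of the fitted maximal effect; cells exposed to compound for 40 hours at 37 °C before readout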); settings: BJ fibroblast viability, qHTS
Method in brief: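 Normal human BJ foreskin fibroblasts, 1500/well in complete medium, treated 40 hr at 37 °C. Cellular ATP by CellTiter-Glo luminescence; normalized to DMSO and 100 uM tamoxifen, AC50 from Hill fit.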

[2] = Cell Viability - Jurkat (AID 426;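 active means dose-dependent loss of cell ATP signal giving a full or clear fitted curve, ranked by lower potency value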; further: potency means the concentration at half of the fitted maximal effect); settings: qHTS
Method in brief: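 Cells of the human T-cell leukemia line Jurkat (E6-1) are seeded at 5000 per well, treated with compound across a concentration range for 40 hours at 37 °C, then lysed with CellTiter-Glo; luminescence reports ATP.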

[3] = Cell Viability - Hek293 (AID 427;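 active means compounds whose dose-response curve shows a full or clear partial loss of cell viability, called from curve shape rather than a numeric limit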;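 further: potency means the concentration at half of the fitted maximal effect; cells exposed to compound for 40 hours at 37 °C before reading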); settings: qHTS
Method in brief: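 HEK293 cells in complete medium were exposed to compound for 40 hr at 37 °C, then cellular ATP was read by CellTiter-Glo luminescence. Data were normalized to DMSO (basal) and 100 uM tamoxifen (100% inhibition), and AC50 came from Hill fits.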

[4] = Cell Viability - HepG2 (AID 433; calls by dose curve;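 further: potency means the concentration at half of the fitted maximal effect; potency for ATP loss meaning cytotoxicity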); settings: qHTS
Method in brief: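 Read-out is luciferase-based quantitation of cellular ATP as a measure of viable HepG2 cells after 40 h treatment at 37 °C. Signal decrease is scaled between DMSO-only and 100 uM tamoxifen controls, with AC50 fitted by the Hill equation.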

[5] = Cell Viability - MRC5 (AID 434; calls by dose curve;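 further: potency means the concentration at half of the fitted maximal effect; potency reflects cytotoxicity seen as loss of intracellular ATP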); settings: MRC5 lung fibroblast viability, qHTS
Method in brief: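 ATP luminescence read-out (CellTiter-Glo, 20 min RT) after 40 hr, 37 °C compound exposure of 1500 MRC5 cells/well. Data normalized to DMSO (basal) and 100 uM tamoxifen (100% inhibition); AC50 from standard Hill equation.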

[6] = Cell Viability - SK-N-SH (AID 435; calls by dose curve;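 further: potency means the concentration at half of the fitted maximal effect; compound exposure lasted 40 h at 37 °C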); settings: SK-N-SH neuroblastoma cell viability qHTS
Method in brief: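 Luminescent ATP signal served as the viability read-out after 40 hours of compound treatment of human neuroblastoma SK-N-SH cells. Concentration-response data, scaled between DMSO and 100 uM tamoxifen, gave AC50 values by standard Hill modeling.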

[7] = biological target: Mitogen-activated protein kinase 10 (Mus musculus) (UniProt Q61831); test: JNK3 AlphaScreen Assay (AID 530; active means well fitted curve in either direction with a large enough effect, not every such curve was filed as active;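 further: kinase came from lysate of stimulated human HepG2 cells; signal reports phosphorylation of biotinylated GST-cJun 1-79 at Ser73 with 10 µM ATP; on the % scale 0 is the no-effect control and ±100 the full control effect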)
Method in brief: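 Activity was read by AlphaScreen after JNK3-containing HepG2 lysate (cytokine pre-activated) phosphorylated biotinylated GST-cJun with 10 uM ATP at room temperature. Phospho-Ser73 cJun antibody with Protein-A acceptor beads provided detection.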

[8] = Cell Viability - N2a (AID 540); settings: N2a mouse neuroblastoma cell viability; activity change, negative = cytotoxicity: at 92.2 µM (top of the series);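 further: plate controls were DMSO alone for no effect and tamoxifen control for full effect; nearly all actives have a fitted effect of over 45% in size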
Method in brief: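 Cytotoxicity was scored as loss of cellular ATP in N2a cells, a mouse neuroblastoma line. Compounds are applied in a qHTS concentration series for 40 hr at 37 °C.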

[9] = Cell Viability - NIH 3T3 (AID 541); settings: NIH 3T3 cell viability, qHTS; activity change, negative = cytotoxicity: at 92.2 µM (top of the series);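 further: plate controls were DMSO alone for no effect and tamoxifen positive control for full effect; nearly all actives have a fitted effect of over 25% in size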
Method in brief: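 Cells seeded at 1000/well, rested 5 hr at 37 °C, then dosed and incubated 40 hr at 37 °C. CellTiter-Glo added, 20 min room temperature, luminescence read. AC50 by Hill fit.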

[10] = Cell Viability - HUV-EC-C (AID 542); further: on the % scale 0 is the no-effect control and ±100 the full control effect; nearly all actives have a fitted effect of over 35% in size
Method in brief: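 Cells were seeded at 1000 per well and incubated 5 hr at 37 °C before compound addition. After 40 hr at 37 °C, CellTiter-Glo reagent was added for 20 min and luminescence read. AC50 values came from Hill-equation modelling.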

[11] = Cell Viability - H-4-II-E (AID 543); further: on the % scale 0 is the no-effect control and ±100 the full control effect; nearly all actives have a fitted effect of over 35% in size
Method in brief: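 Cells seeded at 1500 per well and rested 5 hr; compounds added; 40 hr incubation at 37 °C; CellTiter-Glo added, 20 min at room temperature; luminescence read. Hill-equation fits gave AC50.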

[12] = Cell Viability - SH-SY5Y (AID 544); settings: SH-SY5Y neuroblastoma cell viability; viability change, negative = cytotoxic: at 92.2 µM (top of the series); further: nearly all actives have a fitted effect of over 55% in size
Method in brief: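 Cells were plated at 1500 per well and allowed 5 hr at 37 °C. Compounds were added across a concentration range and incubated 40 hr at 37 °C. CellTiter-Glo was added for 20 min at room temperature before luminescence reading.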

[13] = Cell Viability - Renal Proximal Tubule (AID 545); settings: renal proximal tubule cells viability, primary cells of rat origin; activity change, negative = cytotoxicity: at 91.7 µM (top of the series); further: nearly all actives have a fitted effect of over 40% in size
Method in brief: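 Luminescent ATP signal (CellTiter-Glo) served as the viability read-out after 40 hr compound exposure of freshly isolated rat proximal tubule cells at 37 °C. Concentration-dependent ATP loss was fitted with the Hill equation to give AC50.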

[14] = Cell Viability - Mesenchymal (AID 546); settings: mesenchymal cells viability, qHTS; activity change, negative = cytotoxicity: at 91.7 µM (top of the series);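 further: cells exposed to compound for 40 hours before reading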
Method in brief: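 Human renal mesenchymal cells (glomerulus-derived), 1000 cells/well, 5 hr 37 °C pre-incubation; compound 40 hr, 37 °C; CellTiter-Glo, 20 min RT; luminescence; AC50 via Hill equation.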

[15] = Cellular Toxicity (caspase-3) HepG2 (AID 654);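 further: cells exposed to compound for 16 hours before reading; 0% = DMSO alone and 100% = caspase signal from 100 µM tamoxifen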
Method in brief: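 Caspase 3/7 activation in HepG2 is measured as rising luminescence after a 16 hr treatment at 37 °C. Values are scaled between DMSO basal and 100 uM tamoxifen, and AC50 is fitted with the Hill equation.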

[16] = Cellular Toxicity (caspase-3) Jurkat (AID 655); settings: Jurkat caspase-3 activation, luminescence; caspase-3 activation: at 92.2 µM (top of the series), DMSO = 0%, tamoxifen = 100%;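 further: cells exposed to compound for 16 h at 37 °C before reading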
Method in brief: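 5000 Jurkat cells/well; compound 16 hr, 37 °C; Caspase-Glo 3/7 added, 20 min RT; luminescence read. Norm: DMSO = 0%, tamoxifen 100 uM = 100%. AC50, Hill model.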

[17] = Cellular Toxicity (caspase-3) HUV-EC-C (AID 656)
Method in brief: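 qHTS; HUV-EC-C, 1000 cells/well; 5 hr settle, 16 hr cmpd, 37°C; Caspase-Glo 3/7, 20 min RT; luminescence. Norm: DMSO = 0%, tamoxifen 100 uM = 100%. Hill-fit AC50.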

[18] = Cellular Toxicity (caspase-3) BJ (AID 658); settings: Potency: caspase-3 activation;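 further: cells exposed to compound for 16 hours; 0% = DMSO basal and 100% = 10 µM staurosporine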
Method in brief: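 qHTS, BJ fibroblasts, 1000 cells/well; 5 hr preincubation, 16 hr compound, 37 °C; Caspase-Glo 3/7 reagent, 1 hr RT; luminescence. DMSO = 0%, 10 uM staurosporine = 100%. Hill-equation AC50.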

[19] = Cellular Toxicity (caspase-3) MRC-5 (AID 659);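 further: 0% = DMSO basal and 100% = 10 µM staurosporine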
Method in brief: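 MRC-5 fibroblasts, 1500/well; 16 h cpd, 37 °C; Caspase-Glo 3/7, 1 h RT; lumi read. Norm: DMSO = 0%, 10 uM staurosporine = 100%. Hill-fit AC50 from qHTS conc-response.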

[20] = Cellular Toxicity (caspase-3) Mesangial (AID 660); settings: mesangial cells, normalized: DMSO 0%, 100 µM tamoxifen 100%; at 91.7 µM (top of the series);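 further: combined caspase 3 and 7 activity read by Caspase-Glo luminescence; cells exposed to compound for 16 h before the caspase read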
Method in brief: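 Seed cells derived from normal human renal glomeruli, incubate 5 h, add compounds across concentrations and incubate 16 h at 37 °C. Caspase 3/7 activation is then quantified by luciferase light, with AC50 derived by Hill modeling.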

[21] = Cellular Toxicity (caspase-3) SK-N-SH (AID 661); settings: SK-N-SH caspase-3 activation, qHTS; caspase-3 activation: at 91.7 µM (top of the series), DMSO as zero, staurosporine as full;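 further: cells exposed to compound for 16 hours; 0% = DMSO basal and 100% = 10 µM staurosporine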
Method in brief: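 Cells were seeded and incubated 5 hr at 37 °C, dosed with compound over a concentration range for 16 hr, then given Caspase-Glo 3/7 reagent for 1 hr at room temperature before luminescence reading.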

O=C(/C=C/c1ccc(O)c(O)c1)OC1C[C@](O)(C(=O)O)C[C@@H](O)[C@H]1O (stereo partly specified)
inactive: Potency [1] > 92 µM | Potency [2] > 92 µM | Potency [3] > 92 µM | Potency [4] > 92 µM | Potency [5] > 92 µM | Potency [6] > 92 µM | Potency [7] | Potency [8] | Potency [9] | Potency [10] | Potency [11] | Potency [12] | Potency [13] | Potency [14] | Potency [15] | Potency [16] | Potency [17] | Potency [18] | outcome [19] | caspase-3 activation [20] -0.588% and 1.58% | caspase-3 activation [21] 0.0888% and -0.0196%

Source: PubChem BioAssay (NCATS)
